Measurements reported in the supplement of paper PMC10849652.
Of roughly 7,900 targets only a part is listed; those with a hit were picked by preference. About 0.6% of all pairs of compound and target were hits.

Columns and labels:
Assay in all cases: log2 fold change, soluble protein after heating vs DMSO (PISA); higher = thermal stabilisation; K562 cells, 10 uM, 30 min; active = over 0.2 and 3.5 SD of the protein, either way, in both replicates (recomputed)
[1] = compound: CC[C@@H]1C(=O)N(C)c2cnc(Nc3ccc(C(=O)NC4CCN(C)CC4)cc3OC)nc2N1C1CCCC1
Procedure, shortened: (§1)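 Thermal stability values are relative to control samples and come from duplicates. They are expressed as log2 fold changes. For measurement, K562 cells (2×10^6 cells/mL) received 10 μM compound for 30 min, and aliquots were heated for 3 min over 48°C-58°C, pooled, and extracted at 4°C in PBS with 0.5% NP-40. Soluble protein, the supernatant after 21,000xg for 90 min, was quantified by TMTpro 16plex LC-MS/MS with equalised channel sums.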

volasertib = compound: CC[C@@H]1C(=O)N(C)c2cnc(Nc3ccc(C(=O)N[C@H]4CC[C@H](N5CCN(CC6CC6)CC5)CC4)cc3OC)nc2N1C(C)C [volasertib]
Procedure, shortened: as §1

[2] = compound: CC[C@H](C)N1C=C(C2=C(C=C(C=C21)C3=CN=C(C=C3)N4CCNCC4)C(=O)NCC5=C(C=C(NC5=O)C)C)C
Procedure, shortened: as §1

epoxomicin = compound: CC[C@H](C)[C@@H](C(=O)N[C@@H]([C@@H](C)O)C(=O)N[C@@H](CC(C)C)C(=O)[C@]1(CO1)C)NC(=O)[C@H]([C@@H](C)CC)N(C)C(=O)C [epoxomicin]
Procedure, shortened: as §1

[3] = compound: CCn1c(C(=O)N(C2CC2)C2CC2)cc2c3c(ncn3C)c(Nc3cc(C)n(C)n3)nc21
Procedure, shortened: as §1

[4] = compound: CCn1cc(-c2ccnc3[nH]c(-c4cccc(CN(C)C)c4)cc23)c(-c2ccc(NC(=O)N(C)C)cc2)n1
Procedure, shortened: as §1

[5] = compound: CN(C)CC(=O)Nc1ccc2[nH]c(=O)c3ccccc3c2c1
Procedure, shortened: as §1

rosiglitazone = compound: CN(CCOC1=CC=C(C=C1)C[C@H]2C(=O)NC(=O)S2)C3=CC=CC=N3 (racemic) [rosiglitazone]
Procedure, shortened: as §1

[6] = compound: CN1C2=C(C3=C1C(=O)N(N=C3)CC4=CC(=CC=C4)N)SC(=C2)S(=O)C
Procedure, shortened: as §1

[7] = compound: CN1CCC(CNc2ccc3ncc(-c4cccc(OC(F)(F)F)c4)n3n2)CC1
Procedure, shortened: as §1

Measured: log2 fold change

STK4 (UniProt Q13043)
UniProt Q13043, sequence (Q13043 whole entry, looked up): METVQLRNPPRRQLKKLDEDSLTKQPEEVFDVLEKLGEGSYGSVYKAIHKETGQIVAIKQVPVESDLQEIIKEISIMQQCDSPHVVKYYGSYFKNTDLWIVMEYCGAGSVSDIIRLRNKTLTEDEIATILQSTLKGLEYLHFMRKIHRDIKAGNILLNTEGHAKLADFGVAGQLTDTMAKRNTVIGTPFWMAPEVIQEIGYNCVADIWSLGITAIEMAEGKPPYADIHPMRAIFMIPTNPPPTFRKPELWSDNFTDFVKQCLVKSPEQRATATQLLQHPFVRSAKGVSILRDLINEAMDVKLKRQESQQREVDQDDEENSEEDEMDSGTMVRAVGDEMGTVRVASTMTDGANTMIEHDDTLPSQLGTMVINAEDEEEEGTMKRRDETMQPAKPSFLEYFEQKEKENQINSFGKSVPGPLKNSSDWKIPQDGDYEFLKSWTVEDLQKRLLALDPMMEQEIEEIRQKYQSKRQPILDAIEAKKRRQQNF
inactive: [1] 0.024 | volasertib 0.006 | [2] 0.014 | epoxomicin 0.033 | [3] -0.029 | [4] -0.041 | [5] 0.013 | rosiglitazone 0.03 | [6] 0.004 | [7] -0.061

TIPRL (UniProt O75663)
inactive: [1] -0.061 | [2] 0.072 | epoxomicin 0.025 | [3] -0.012 | [4] -0.057 | [5] 0.032 | rosiglitazone 0.085 | [6] 0.021 | [7] -0.214
active: volasertib -0.23

STEAP3 isoform 2 (UniProt Q658P3)
inactive: [1] 0.036 | volasertib -0.013 | [2] -0.023 | epoxomicin 0.01 | [3] 0.028 | [4] -0.084 | [5] 0.002 | rosiglitazone 0.021 | [6] 0.041 | [7] -0.096

SMC5 (UniProt Q8IY18)
inactive: [1] 0.042 | volasertib 0.054 | [2] -0.009 | epoxomicin 0.018 | [3] -0.023 | [4] -0.025 | [5] 0.033 | rosiglitazone 0 | [6] 0.005 | [7] 0.037

TAX1BP1 (UniProt Q86VP1)
inactive: [1] -0.144 | [2] -0.081 | epoxomicin -0.027 | [3] 0.055 | [4] -0.067 | [5] 0 | rosiglitazone -0.011 | [6] -0.001 | [7] 0.003
active: volasertib -0.298

STARD7 (UniProt Q9NQZ5)
inactive: [1] -0.07 | volasertib -0.032 | [2] 0.007 | epoxomicin 0.024 | [3] 0.037 | [4] -0.123 | [5] 0.012 | rosiglitazone 0.055 | [6] 0.012 | [7] -0.158

STAT3 (UniProt P40763)
inactive: [2] 0.056 | epoxomicin 0.002 | [3] -0.052 | [4] -0.059 | [5] 0.052 | rosiglitazone 0.063 | [6] -0.047
active: [1] -0.336 | volasertib -0.767 | [7] -0.275

SNRPD3 (UniProt P62318)
inactive: [1] 0.194 | volasertib 0.134 | [2] -0.058 | epoxomicin -0.037 | [3] 0.005 | [4] 0.058 | [5] -0.07 | rosiglitazone -0.047 | [6] 0.001 | [7] 0.198

TIMM10 (UniProt P62072)
UniProt P62072, sequence (P62072 whole entry, looked up): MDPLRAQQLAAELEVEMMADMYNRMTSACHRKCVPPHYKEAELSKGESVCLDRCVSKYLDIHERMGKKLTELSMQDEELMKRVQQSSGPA
inactive: [1] 0.029 | volasertib 0.052 | [2] -0.023 | epoxomicin 0.032 | [3] 0.059 | [4] 0.006 | [5] -0.046 | rosiglitazone -0.007 | [6] -0.074 | [7] 0.14

SPPL2B (UniProt Q8TCT7)
inactive: [1] 0.039 | volasertib 0 | [2] -0.003 | epoxomicin -0.076 | [3] -0.004 | [4] 0.028 | [5] 0.035 | rosiglitazone -0.022 | [6] 0.033 | [7] -0.228

SUN2 (UniProt Q9UH99)
UniProt Q9UH99, sequence (Q9UH99 whole entry, looked up): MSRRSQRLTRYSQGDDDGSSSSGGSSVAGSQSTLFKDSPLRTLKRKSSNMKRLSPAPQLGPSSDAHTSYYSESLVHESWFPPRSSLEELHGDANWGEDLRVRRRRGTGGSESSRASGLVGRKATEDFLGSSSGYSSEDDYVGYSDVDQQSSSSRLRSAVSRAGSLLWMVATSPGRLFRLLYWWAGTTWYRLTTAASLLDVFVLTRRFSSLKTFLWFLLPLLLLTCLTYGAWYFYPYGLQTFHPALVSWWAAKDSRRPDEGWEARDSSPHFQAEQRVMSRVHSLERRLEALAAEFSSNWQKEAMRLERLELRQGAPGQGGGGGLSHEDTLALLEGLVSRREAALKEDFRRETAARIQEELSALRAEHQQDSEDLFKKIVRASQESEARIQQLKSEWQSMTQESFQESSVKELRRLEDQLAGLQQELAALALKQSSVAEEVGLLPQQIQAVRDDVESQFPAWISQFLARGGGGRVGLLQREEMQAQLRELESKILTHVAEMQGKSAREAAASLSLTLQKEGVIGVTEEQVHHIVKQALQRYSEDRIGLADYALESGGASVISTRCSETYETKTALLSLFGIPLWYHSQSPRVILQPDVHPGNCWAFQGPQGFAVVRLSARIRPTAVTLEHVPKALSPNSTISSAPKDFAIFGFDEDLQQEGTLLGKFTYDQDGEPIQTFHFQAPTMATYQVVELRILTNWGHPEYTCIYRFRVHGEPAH
inactive: [1] 0.016 | volasertib -0.064 | [2] 0.01 | epoxomicin 0.045 | [3] 0.006 | [4] -0.032 | [5] -0.012 | rosiglitazone 0.033 | [6] 0.015 | [7] 0.057

SLC9A6 isoform 2 (UniProt Q92581)
inactive: [1] 0.047 | volasertib -0.081 | [2] 0.009 | epoxomicin -0.013 | [3] -0.003 | [4] -0.003 | [5] -0.026 | rosiglitazone -0.013 | [6] -0.039 | [7] -0.071

STK26 (UniProt Q9P289)
UniProt Q9P289, sequence (Q9P289 whole entry, looked up): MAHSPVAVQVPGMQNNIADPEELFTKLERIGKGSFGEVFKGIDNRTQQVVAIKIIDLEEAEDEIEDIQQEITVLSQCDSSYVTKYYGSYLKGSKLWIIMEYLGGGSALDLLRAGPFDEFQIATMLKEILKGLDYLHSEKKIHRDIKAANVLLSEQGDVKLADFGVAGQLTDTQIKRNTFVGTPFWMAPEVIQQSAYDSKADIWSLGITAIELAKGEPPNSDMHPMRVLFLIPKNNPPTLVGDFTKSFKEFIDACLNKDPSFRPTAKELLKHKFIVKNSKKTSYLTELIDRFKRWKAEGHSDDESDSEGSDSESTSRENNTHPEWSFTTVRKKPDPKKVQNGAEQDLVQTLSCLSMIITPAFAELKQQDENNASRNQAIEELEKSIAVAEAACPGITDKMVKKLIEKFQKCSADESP
inactive: [1] -0.017 | volasertib -0.062 | [2] 0.018 | epoxomicin 0.084 | [3] -0.003 | [4] -0.117 | [5] -0.033 | rosiglitazone 0.068 | [6] 0.014 | [7] -0.191

SMAP (UniProt O00193)
inactive: [1] -0.024 | volasertib 0.023 | [2] -0.043 | epoxomicin 0.06 | [3] -0.02 | [4] 0.014 | [5] -0.011 | rosiglitazone -0.038 | [6] -0.088 | [7] -0.045

TANK (UniProt Q92844)
inactive: [1] 0.057 | volasertib -0.105 | [2] -0.064 | epoxomicin -0.021 | [3] -0.074 | [4] 0.074 | [5] -0.012 | rosiglitazone -0.012 | [6] -0.117 | [7] -0.072

SRI (UniProt P30626)
inactive: [1] 0.008 | volasertib -0.111 | [2] -0.013 | [3] 0.09 | [4] -0.058 | [5] 0.009 | rosiglitazone 0.003 | [6] -0.071 | [7] 0.126
active: epoxomicin 0.393

SMAP2 (UniProt Q8WU79)
UniProt Q8WU79, sequence (Q8WU79 whole entry, looked up): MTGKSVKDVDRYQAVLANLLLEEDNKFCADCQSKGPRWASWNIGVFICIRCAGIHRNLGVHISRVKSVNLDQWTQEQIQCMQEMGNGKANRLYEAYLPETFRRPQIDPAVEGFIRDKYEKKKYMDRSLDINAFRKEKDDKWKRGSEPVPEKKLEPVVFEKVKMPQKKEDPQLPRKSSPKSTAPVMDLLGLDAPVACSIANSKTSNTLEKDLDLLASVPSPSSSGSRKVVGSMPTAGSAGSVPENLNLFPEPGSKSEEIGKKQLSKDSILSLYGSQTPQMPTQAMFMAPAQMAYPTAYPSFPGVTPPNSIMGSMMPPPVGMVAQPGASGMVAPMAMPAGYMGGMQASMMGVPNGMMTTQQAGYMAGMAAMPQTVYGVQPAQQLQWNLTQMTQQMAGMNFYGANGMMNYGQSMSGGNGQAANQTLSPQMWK
active: volasertib -0.3
inactive: [1] -0.054 | [2] 0.131 | epoxomicin 0.056 | [3] -0.015 | [4] -0.009 | [5] 0.008 | rosiglitazone 0.073 | [6] -0.021 | [7] 0.015

SRSF11 (UniProt Q05519)
active: volasertib -0.311
inactive: [1] -0.088 | [2] 0.074 | epoxomicin 0.047 | [3] -0.022 | [4] -0.072 | [5] 0.02 | rosiglitazone 0.006 | [6] -0.018 | [7] 0.128

SLK isoform 2 (UniProt Q9H2G2)
inactive: [1] -0.095 | volasertib -0.161 | [2] 0.05 | epoxomicin 0.052 | [3] -0.002 | [5] -0.016 | rosiglitazone 0.041 | [6] -0.022 | [7] -0.152
active: [4] -0.271

SPTBN4 (UniProt Q9H254)
UniProt Q9H254, sequence (Q9H254 whole entry, looked up): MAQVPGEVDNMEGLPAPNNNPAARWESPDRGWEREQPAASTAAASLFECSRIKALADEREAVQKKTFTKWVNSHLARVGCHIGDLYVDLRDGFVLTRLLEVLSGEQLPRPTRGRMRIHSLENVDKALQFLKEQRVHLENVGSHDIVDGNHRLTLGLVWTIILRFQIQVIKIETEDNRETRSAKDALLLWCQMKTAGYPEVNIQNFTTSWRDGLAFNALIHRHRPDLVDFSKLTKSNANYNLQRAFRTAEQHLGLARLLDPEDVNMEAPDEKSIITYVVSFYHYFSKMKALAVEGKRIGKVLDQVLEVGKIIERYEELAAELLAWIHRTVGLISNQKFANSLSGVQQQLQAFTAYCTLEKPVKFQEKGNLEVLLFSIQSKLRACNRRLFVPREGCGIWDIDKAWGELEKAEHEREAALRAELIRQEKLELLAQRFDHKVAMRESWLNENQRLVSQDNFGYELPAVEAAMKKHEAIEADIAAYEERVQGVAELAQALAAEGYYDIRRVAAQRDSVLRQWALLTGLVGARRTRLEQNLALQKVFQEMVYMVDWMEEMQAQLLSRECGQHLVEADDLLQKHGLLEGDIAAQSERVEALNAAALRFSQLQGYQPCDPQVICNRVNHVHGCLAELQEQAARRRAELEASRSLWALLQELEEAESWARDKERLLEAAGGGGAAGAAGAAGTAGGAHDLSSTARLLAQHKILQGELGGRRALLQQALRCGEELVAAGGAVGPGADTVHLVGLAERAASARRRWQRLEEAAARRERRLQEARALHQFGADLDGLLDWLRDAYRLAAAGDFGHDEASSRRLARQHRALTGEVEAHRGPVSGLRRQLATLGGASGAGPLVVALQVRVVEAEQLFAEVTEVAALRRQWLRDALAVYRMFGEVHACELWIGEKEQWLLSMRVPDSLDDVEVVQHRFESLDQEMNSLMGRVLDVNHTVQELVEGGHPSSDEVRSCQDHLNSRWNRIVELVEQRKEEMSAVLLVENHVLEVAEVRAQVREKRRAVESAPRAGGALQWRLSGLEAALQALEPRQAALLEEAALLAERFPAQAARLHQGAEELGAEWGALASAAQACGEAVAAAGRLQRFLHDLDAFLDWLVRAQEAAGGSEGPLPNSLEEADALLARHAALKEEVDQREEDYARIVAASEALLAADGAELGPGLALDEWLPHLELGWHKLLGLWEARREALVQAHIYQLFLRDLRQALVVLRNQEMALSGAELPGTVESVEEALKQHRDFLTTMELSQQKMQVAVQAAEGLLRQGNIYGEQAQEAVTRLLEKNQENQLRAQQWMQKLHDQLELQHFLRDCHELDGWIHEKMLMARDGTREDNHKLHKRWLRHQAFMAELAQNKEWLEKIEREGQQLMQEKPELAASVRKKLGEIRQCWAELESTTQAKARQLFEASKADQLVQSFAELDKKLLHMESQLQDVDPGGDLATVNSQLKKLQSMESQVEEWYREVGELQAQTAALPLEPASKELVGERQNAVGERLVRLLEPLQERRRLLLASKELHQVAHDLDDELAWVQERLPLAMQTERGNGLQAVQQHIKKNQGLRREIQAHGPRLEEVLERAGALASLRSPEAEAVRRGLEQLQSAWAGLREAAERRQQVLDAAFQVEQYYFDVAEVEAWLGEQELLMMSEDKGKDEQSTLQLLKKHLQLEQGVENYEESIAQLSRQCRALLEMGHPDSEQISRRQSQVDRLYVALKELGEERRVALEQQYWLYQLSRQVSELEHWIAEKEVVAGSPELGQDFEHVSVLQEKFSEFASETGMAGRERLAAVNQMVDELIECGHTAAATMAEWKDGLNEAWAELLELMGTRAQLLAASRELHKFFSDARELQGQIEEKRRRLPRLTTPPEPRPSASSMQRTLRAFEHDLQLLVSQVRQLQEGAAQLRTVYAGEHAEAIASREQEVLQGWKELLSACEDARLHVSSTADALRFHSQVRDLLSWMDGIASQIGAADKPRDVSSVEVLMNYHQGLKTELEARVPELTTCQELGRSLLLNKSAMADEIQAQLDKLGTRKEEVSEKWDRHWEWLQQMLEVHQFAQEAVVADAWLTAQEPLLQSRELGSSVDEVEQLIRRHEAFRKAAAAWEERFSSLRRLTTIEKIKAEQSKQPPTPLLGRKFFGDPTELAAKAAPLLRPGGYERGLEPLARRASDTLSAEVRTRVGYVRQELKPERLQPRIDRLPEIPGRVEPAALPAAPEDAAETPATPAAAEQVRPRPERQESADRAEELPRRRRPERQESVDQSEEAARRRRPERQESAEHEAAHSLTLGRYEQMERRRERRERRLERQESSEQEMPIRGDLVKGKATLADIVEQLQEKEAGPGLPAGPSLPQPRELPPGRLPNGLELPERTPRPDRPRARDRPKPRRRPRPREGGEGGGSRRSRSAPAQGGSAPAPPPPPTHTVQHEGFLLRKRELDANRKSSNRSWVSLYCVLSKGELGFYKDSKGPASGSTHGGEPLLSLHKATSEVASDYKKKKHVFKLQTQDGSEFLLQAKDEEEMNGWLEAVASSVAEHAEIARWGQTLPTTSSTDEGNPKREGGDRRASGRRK
inactive: [1] 0.051 | volasertib -0.293 | [2] -0.025 | epoxomicin -0.018 | [3] -0.065 | [4] -0.1 | [5] 0.171 | rosiglitazone 0.017 | [6] 0.011 | [7] 0.153

SMARCA5 (UniProt O60264)
inactive: [1] -0.242 | volasertib -0.333 | [2] 0.045 | epoxomicin 0.092 | [3] -0.088 | [4] -0.06 | [5] 0.053 | rosiglitazone -0.003 | [6] 0.121 | [7] 0.076

TM9SF4 (UniProt Q92544)
active: volasertib -0.484
inactive: [1] -0.225 | [2] 0.024 | epoxomicin -0.055 | [3] 0.035 | [4] 0.052 | [5] 0.001 | rosiglitazone 0.082 | [6] -0.05 | [7] -0.084

SMG1 (UniProt Q96Q15)
inactive: [1] -0.137 | [2] 0.158 | epoxomicin 0.024 | [3] 0.002 | [4] 0.05 | [5] 0.046 | rosiglitazone -0.003 | [6] 0.129 | [7] -0.02
active: volasertib -0.391

SNW1 (UniProt Q13573)
inactive: [1] 0.094 | volasertib 0.078 | [2] -0.052 | epoxomicin -0.012 | [3] 0.03 | [4] 0.044 | [5] -0.027 | rosiglitazone -0.047 | [6] 0 | [7] 0.078

SYF2 (UniProt O95926)
UniProt O95926, sequence (O95926 whole entry, looked up): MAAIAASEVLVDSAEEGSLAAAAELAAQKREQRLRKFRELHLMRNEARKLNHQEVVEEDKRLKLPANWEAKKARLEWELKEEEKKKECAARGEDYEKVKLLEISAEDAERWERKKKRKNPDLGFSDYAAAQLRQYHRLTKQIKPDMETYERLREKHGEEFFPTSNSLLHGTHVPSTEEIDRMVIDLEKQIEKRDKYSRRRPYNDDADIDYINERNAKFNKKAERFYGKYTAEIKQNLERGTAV
inactive: [1] 0.196 | volasertib 0.174 | [2] -0.096 | epoxomicin 0.129 | [3] -0.01 | [4] 0.068 | [5] -0.044 | rosiglitazone -0.017 | [6] 0.039 | [7] 0.187

SREK1 isoform 2 (UniProt Q8WXA9)
inactive: [1] -0.122 | volasertib -0.22 | [2] 0.037 | epoxomicin -0.021 | [3] 0.021 | [4] -0.098 | [5] -0.029 | rosiglitazone 0.015 | [6] 0.026 | [7] -0.035

TBC1D15 isoform 3 (UniProt Q8TC07)
inactive: [1] -0.221 | [2] 0.04 | epoxomicin 0.004 | [3] -0.081 | [4] -0.024 | [5] 0.031 | rosiglitazone 0.05 | [6] 0.018
active: volasertib -0.485 | [7] -0.241

SNX11 (UniProt Q9Y5W9)
active: [7] -0.646
inactive: [1] -0.167 | volasertib -0.324 | [2] 0.066 | epoxomicin -0.031 | [3] -0.097 | [4] -0.022 | [5] -0.024 | rosiglitazone -0.007 | [6] 0.167

SUCLA2 (UniProt Q9P2R7)
inactive: [1] 0.013 | volasertib -0.105 | [2] 0.052 | epoxomicin 0.016 | [3] 0.01 | [4] -0.049 | [5] 0.018 | rosiglitazone 0.065 | [6] -0.071 | [7] -0.05

SPAG9 (UniProt O60271)
inactive: [1] -0.039 | volasertib -0.168 | [2] 0.046 | epoxomicin 0.028 | [3] -0.014 | [4] 0.02 | [5] 0.02 | rosiglitazone 0.043 | [6] -0.009 | [7] -0.203
